This is a sample that favours compounds with a hit; in the whole collection about 3.8% have one here.
TGFb SMAD3 inh: TGF-b pathway inhibition | hit rate 1.2% among 410,000 | AID 588855 | HepG2 CAGA-GFP TGF-b/SMAD3 reporter, GFP fluorescence, 18 h; TGF-beta stimulated, 500 pg/mL final | Potency, µM (series often up to 46.1 µM), without a hit: at the highest dose activity, negative = inhibition, actives largely listed as inhibitors; further: on the % scale 0 is the no-effect control and ±100 the full control effect; nearly all actives have a fitted effect of over 65% in size
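Smad-responsive CAGA-GFP expression was quantified in HEPG2 cells exposed to compounds and 500 pg/mL final TGF-beta for 18 h at 37 degrees C; unstimulated wells defined full inhibition.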
A549 viability: counter-screen for Nrf2 inhibitors: cytotoxicity in A549 cells; A549 ARE-Fluc cells, CellTiter-Fluor viability, 18-24 h; Potency, µM (top dose mostly 46 µM), for inactives: top-dose activity change, negative = cytotoxicity, hits mostly inhibitors; hit rate 0.16% among 390,000; further: on the % scale 0 is the no-effect control and ±100 the full control effect
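A549 ARE_Fluc cells in 5% FBS OPTI-MEM were exposed to compounds in concentration-response for 18-24 h at 37 deg C. Viability was read by CellTiter-Fluor fluorescence (Ex 405/Em 525) after 30 min, before the luciferase read.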
ATXN2 expr inh: reduces ATXN2 reporter expression in HEK-293 cells; HEK-293 ATXN2-luciferase reporter, luminescence, 24 h; hit rate 0.72% among 360,000; Potency, µM (top dose mostly 57 µM), without a hit: at the top dose activity change, negative = inhibition, usual class: inhibitors; further: on the % scale 0 is the no-effect control and ±100 the full control effect; nearly all actives have a fitted effect of over 55% in size
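ATXN2-luciferase reporter cells (luciferase flanked by upstream and downstream ATXN2 gene portions) were treated 24 h at 37 °C with compounds at up to 57 uM. SteadyGlo luminescence gave expression; GF-AFC fluorescence gave viability.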
HepG2 tox: counter-screen for TGF-b inhibitors: cytotoxicity in HepG2 cells | hit rate 0.76% among 410,000 | HepG2 CAGA-GFP viability, ATP luminescence, 18 h | AID 588856 | Potency, µM (doses to about 46.1 µM), for inactives: at the highest dose activity change, negative = cytotoxicity, usual class: cytotoxic
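HepG2 CAGA-GFP cells (1000/well, DMEM with 1% FBS) received compound, then TGF-beta at 500 pg/mL final, and were incubated 18 hours at 37 degrees C. Viability was read by CellTiter-Glo luminescence. Media-only wells were set as complete cell-killing and DMSO as no toxicity.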
Nrf2 block: Nrf2 pathway inhibition. A549 ARE-Fluc reporter, luciferase luminescence, 18-24 h. Potency, µM (titrated, usually from 46 µM), for the others: top-dose activity change, negative = inhibition, hits mostly inhibitors. hit rate 2.1% among 360,000. AID 504444; further: on the % scale 0 is the no-effect control and ±100 the full control effect; nearly all actives have a fitted effect of over 60% in size
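Nrf2 function is reported as luminescence of an ARE-controlled luciferase in A549 cells. Compounds were tested at several concentrations, and a CellTiter-Fluor read on the same wells flagged cytotoxicity.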
ATXN viability: cell viability loss in ATXN counter-screen; S2 cells (HEK-293 line with an ATXN2-luciferase reporter) viability, CellTiter-Fluor protease fluorescence, 24 h; Potency, µM (series often up to 56.7 µM), hits mostly cytotoxic; hit rate 0.49% among 400,000; further: nearly all actives have a fitted effect of over 40% in size
An asterisk follows results filed as active; i = inactive; ? = inconclusive; nt = no result given; ! = a repeat was not active. The call rests on the fitted dose curve; in most records, active means well fitted curve in the direction sought with a large enough effect; inconclusive means small, poorly fitted or top-dose-only effect, or another doubt; inactive means no such curve, though single readings can be large; an effect the other way counts as inactive or inconclusive. Potency means the concentration at half of the fitted maximal effect.

SMILES	TGFb SMAD3 inh	A549 viability	ATXN2 expr inh	HepG2 tox	Nrf2 block	ATXN viability
O=C(Cc1coc2cc3c(cc12)CCC3)OCC(=O)N1CCCC1=O	-5.0%	2.5%	?	-16.5%	?	i
CCCCCCCSc1cc(OC)c(CCN(C)C)cc1OC	?	0.9%	22.4µM*	-120.5%	0.6%	nt
COC(=O)C1=C(c2ccc(F)cc2OCc2ccccc2)C[C@@H]2CC[C@H]1N2C(=O)NCc1cccc(C(F)(F)F)c1	-4.5%	-9.1%	-22.9%	-20.9%	?	i
CCOc1ccc(NCc2cccn2-c2nnc(N3CCC(C(=O)NCc4ccc(C)cc4)CC3)s2)cc1	nt	-11.5%	nt	-25.7%	?	nt
COc1ccc(-c2ccc3c(c2)CN(C(=O)C(C)(C)C)Cc2cnnn2-3)cc1	-15.1%	nt	-35.0%	-31.5%	nt	?
O=c1[nH]c2ccccc2n1C1CCN(C(CCc2ccccc2)c2nnnn2Cc2ccccc2)CC1 (stereo unspecified)	?	nt	8.91µM*	-91.0%	nt	8.91µM*
CCOC(=O)Cn1cc(C=C2C(=O)N(C)C(=O)N(C)C2=O)c2ccccc21	7.08µM*	0.3%	-0.1%	-41.7%	-8.0%	i
Cc1cc(/C=C2\C(=O)NC(=O)N(c3ccc(Cl)cc3)C2=O)c(C)n1-c1sc2c(c1C#N)CCCC2	3.55µM*	0.8%	nt	-46.7%	2.3%	?
COc1ccc(-[n+]2c(-c3ccccc3)cc(-c3ccc(C)cc3)cc2-c2ccccc2)cc1	7.08µM*	?	?	-33.4%	20.6µM*	?
CCOc1ccc2nc(N3CCC(C(=O)Nc4ccc(Br)cc4F)CC3)sc2c1	-4.3%	1.6%	nt	-11.8%	?	nt
COc1ccccc1NC(=O)Cn1c(=O)n(-c2cccc(Cl)c2)c(=O)c2sc3ccccc3c21	-0.3%	-10.1%	-2.3%	3.1%	-17.0%	i
Cc1cccc(NC(=O)Oc2ccc(Cl)c3cccnc23)c1	?	nt	nt	2.82µM*	nt	i
O=C(COc1ccc(Br)cc1)N1CCN(Cc2c[nH]c3ccccc23)CC1	11.2µM*	-2.6%	-7.0%	-62.9%	0.1%	i
COC(=O)c1ccc(COc2cc(C)cc3oc(=O)c4c(c23)CCCC4)o1	-4.2%	7.3%	-4.6%	-19.8%	?	i
COc1ccc(C2=C(C(C)=O)Sc3nnc(-c4ccc(C)cc4)n3N2C(C)=O)cc1OC	?	-12.2%	nt	-16.1%	nt	nt
COc1ccc(OC)c(NP(=O)(Oc2ccc(Cl)cc2)Oc2ccc(Cl)cc2)c1	-17.5%	3.1%	8.4%	0.0%	-0.2%	i
Cc1cc(OCC(=O)N2CCN(CC(=O)N3CCOCC3)CC2)c(C(C)C)cc1Cl	-7.0%	-12.3%	nt	-35.8%	-23.9%	i
CC[C@@H]1[C@@H](C)O[C@@](O)([C@@H](C)[C@H](O)[C@H](C)[C@H]2OC(=O)C=CC=C[C@@H](C)[C@@H]([C@@H](C)[C@@H](O)[C@H](C)[C@@]3(O)C[C@H](O[C@H]4C[C@H](O)[C@H](O)[C@H](C)O4)[C@H](CC)[C@@H](C)O3)OC(=O)C=CC=C[C@@H]2C)C[C@H]1O[C@H]1C[C@H](O)[C@H](O)[C@H](C)O1	nt	nt	0.968µM*	nt	nt	nt
CSCCC(c1nnnn1C1CCCCC1)N1CCC2(CC1)C(=O)NCN2c1ccccc1 (stereo unspecified)	?	nt	-6.6%	-9.4%	nt	nt
O=Cc1cn(Cc2ccc(Br)cc2)c2ccccc12	1µM*	-2.5%	?	-45.9%	-3.4%	?
COC(=O)C1=C(C(=O)OC)SC2(S1)C(C(=O)OC)=C(C(=O)OC)Sc1c2ssc1=O	?	?	17.8µM*	-106.9%	?	14.1µM*
Cc1ccc(C[n+]2c(-c3ccc(C)cc3)cc(-c3ccc(C)cc3)cc2-c2ccc(C)cc2)cc1	?	18.4µM*	?	-109.5%	5.17µM*	nt
